ALDH1A1 inh: blocks purified human ALDH1A1 activity | 220,000 compounds, 7.3% hits | Potency, µM (doses to about 75.3 µM), actives largely listed as inhibitors | P00352 | Purified ALDH1A1, NADH fluorescence, propionaldehyde substrate | AID 1030
IMPase Li inh: cell-permeable IMPase inhibitors with lithium potentiation; Potency, µM (series often up to 59.4 µM), most hits filed as inhibitors; AID 1457; CHO-M1 cells, IP1 TR-FRET (IP-One), carbachol + lithium; 210,000 compounds, 0.35% hits; active means well fitted curve in the direction sought with a large enough effect; inconclusive means small, poorly fitted or top-dose-only effect, or another doubt; inactive means no such curve, though single readings can be large; an effect the other way counts as inactive or inconclusive;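 further: IP1 builds up when IMPase is blocked and the TR-FRET signal falls; nearly all actives have a fitted effect of over 50% in size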
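IP1 accumulation measured by competitive TR-FRET in lysed CHO-M1 cells after 30 min compound exposure at 37C, with a small lithium addition to potentiate weak responses. Hill-equation AC50 from ratio and donor-channel data.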
NPSR antag: antagonists of human neuropeptide S receptor cAMP signaling; Q6W5P4; CHO-NPSR cells, cAMP TR-FRET, antagonist mode; Potency, µM (top dose mostly 38.3 µM), hits mostly inhibitors; 220,000 compounds, 1% hits; AID 1461; active means well fitted curve in the direction sought with a large enough effect; inconclusive means small, poorly fitted or top-dose-only effect, or another doubt; inactive means no such curve, though single readings can be large; an effect the other way counts as inactive or inconclusive; further: nearly all actives have a fitted effect of over 50% in size
HPGD inh: inhibitors of human 15-hydroxyprostaglandin dehydrogenase (HPGD) | purified HPGD, NADH fluorescence kinetic, PGE2 substrate | Potency, µM, actives largely listed as inhibitors | P15428 | 150,000 compounds, 4.3% hits
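20 nM HPGD preincubated 15 min at room temperature with compound in 50 mM Tris-HCl pH 8, 0.01% Tween 20. Started with 1 mM NAD+ and 30 uM prostaglandin E2; NADH fluorescence (360/450 nm) read 5 times over 30-s intervals, last minus first.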
IMPase cell inh: membrane-permeable compound that blocks inositol monophosphatase | P97697 | CHO-M1 cells, IP1 accumulation, HTRF TR-FRET ratio | inhibition (IP1 accumulation), % at 46.1 µM | 120,000 tested, under 10 active; active means well fitted curve in the direction sought with a large enough effect in the signal ratio, not every such curve was filed as active; inconclusive means small, poorly fitted or top-dose-only effect, or a change in a side signal; inactive means no such curve, though single readings can be large or run the other way; the % refers to the signal ratio;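 further: cells stimulated with carbachol in lithium chloride buffer; higher means more IMPase inhibition seen as more IP1 and lower FRET ratio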
Target sequence (P97697 whole entry, looked up): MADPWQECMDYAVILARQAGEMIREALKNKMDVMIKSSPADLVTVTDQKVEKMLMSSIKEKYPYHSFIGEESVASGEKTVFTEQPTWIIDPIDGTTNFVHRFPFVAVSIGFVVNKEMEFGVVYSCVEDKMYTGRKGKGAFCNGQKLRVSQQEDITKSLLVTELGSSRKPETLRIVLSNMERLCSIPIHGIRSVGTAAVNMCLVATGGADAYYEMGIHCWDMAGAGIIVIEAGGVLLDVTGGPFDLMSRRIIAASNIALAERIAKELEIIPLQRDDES
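CHO-M1, 2000 cells/well, cultured 16–30 h; cpd up to 46 uM; carbachol (50 uM solution, stimulation buffer w/ 50 mM LiCl, pH 7.4), 30 min 37C; IP-One TR-FRET, 10 min RT; Ex 320/Em 665, 620; Hill-fit AC50.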
PNC assembly inh: inhibitors of perinucleolar compartment assembly; PC3M PTB-GFP, PNC prevalence imaging, 16 h; hits give low values; activity change (PNC), negative = inhibition, % at 10 µM; 140,000 compounds, 3.1% hits; AID 2417;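 active means readout at or below -70, meaning at least 70% loss of cells showing the perinucleolar compartment, a nuclear body marking cancer cells; inconclusive means readout between -30 and a set limit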
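PC3M cells stably expressing PTB-GFP, 750–1000 cells/well, treated 16 h at 37 °C with compound (23 nl of library stock), in duplicate. After paraformaldehyde fixation and Hoechst stain, imaged at 20x; PNC prevalence scored by image analysis.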
A number is an active result; – = inactive; ? = inconclusive; · = no result given; [ ] = dose if it differs, or a comment. This is a sample that favours compounds with a hit; in the whole collection about 11% have one here. Unless noted, the call rests on the fitted dose curve; in most records, active means well fitted inhibition curve with a large enough effect (not every such curve was filed as active); inconclusive means small, poorly fitted or top-dose-only effect, or another doubt; inactive means no such curve, though single readings can be large or run the other way.

SMILES	ALDH1A1 inh	IMPase Li inh	NPSR antag	HPGD inh	IMPase cell inh	PNC assembly inh
O=C(ON=C1CCN(S(=O)(=O)c2ccccc2)CC1)c1ccccc1	–	–	–	–	–	?
CCN(CC)CCCNC(=O)CSc1nc(C)cc(C)n1	–	–	–	·	·	·
COc1cccc(C=Nc2ccccc2C(=O)Nc2ccccc2)c1O	?	–	–	?	·	-110
COc1ccc(-c2[nH]c(-c3ccc4c(c3)OCO4)nc2-c2ccccc2)cc1	?	–	?	?	–	–
CCc1ccccc1NC(=O)COc1ccc2c(c1)OCO2	–	–	–	·	·	·
CC(=O)N/C(=C\c1ccccc1)C(=O)OCC(=O)NC(C)C12CC3CC(CC(C3)C1)C2 (centres undefined)	–	–	–	–	–	–
COc1ccc(NC(=O)CCc2nc(-c3ccc(C)cc3)no2)c(OC)c1	?	–	–	–	–	-103
O=C(NCCC1=CCCCC1)C1CCCN(S(=O)(=O)c2ccccc2)C1 (centres undefined)	–	–	–	–	–	–
Cc1cc2n(n1)SC(Nc1cc(Cl)ccc1Cl)N2 (centres undefined)	3.55µM	–	–	–	–	-100.0
C=C(C)Cn1c(SCC(=O)N/N=C/c2c(O)ccc3ccccc23)nc2ccccc2c1=O	–	–	–	–	·	-121.5
O=C(Cc1cccs1)N1CCN(c2ccc([N+](=O)[O-])cc2)CC1	25µM	–	–	·	·	·
COc1cc(NC(N)=S)c(OC)cc1Cl	·	·	–	·	·	·
CCC(C)c1ccc(O[C@@H]2O[C@H](CO)[C@@H](O)[C@H](O)[C@H]2NC(C)=O)cc1 (some centres undefined)	–	–	·	–	·	·
Cc1cccc(C)c1Nc1nnc(SCc2cc([N+](=O)[O-])cc3c2OCOC3)s1	22.4µM	–	?	11.2µM	–	–
COC(=O)C1CCN(c2cc(=O)n(-c3ccccc3Cl)c(=O)[nH]2)CC1	18µM	–	–	–	–	?
COC(=O)c1ccc(CNC(=O)c2ccc(COc3ccccc3)cc2)cc1	–	–	–	–	·	-100.0
CCOC(=O)c1c(C)nn(Cc2cccc(Cl)c2)c1N	–	–	–	28.2µM	–	?
Cc1ccc(O)c(C(=O)c2cnn(C(=O)Cc3csc(C)n3)c2)c1	1.1µM	–	–	–	–	–
CCOc1ccc(OCc2ccc(C(=O)NCC3CCCO3)o2)cc1 (centres undefined)	–	–	–	–	–[1.84 µM]	–
Cc1ccc(C)c(OCCn2cc(/C=C(\C#N)C(=O)NCc3ccco3)c3ccccc32)c1	–	–	–	–	·	-86

Compound activity deposited in PubChem by National Center for Advancing Translational Sciences (NCATS).
